Screening results as filed in PubChem.
Most compounds without a hit are left out; they make up all but 4.1% or so of the library.
FAS TE block – inhibitors of human fatty acid synthase thioesterase domain; P49327; recombinant FAS-TE, OMFH fluorogenic substrate, fluorescence endpoint; inhibition, % at 15 µM; 360,000 tested, 0.67% active;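 active = compounds whose normalised, plate-corrected inhibition of enzyme fluorescence in the single-dose primary screen is 50% or more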;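 also: 0% = DMSO with enzyme and 100% = substrate without enzyme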
beta cell repl – MIN6 beta-cell proliferation induction | MIN6 cells proliferation, ATPlite luminescence, 48 h; cells starved in 0.2% serum; 100% = growth in 10% serum | proliferation, % at 10 µM | 330,000 tested, 0.29% active;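 active = compounds whose signal lies at least 3.5 SD above the mean of all wells on their plate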;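 also: 0% = DMSO-treated cells in low-serum medium and 100% = 10% serum control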
pCIP destab – p/CIP protein destabilization. 290,000 tested, 0.01% active. F442A p/CIP-EGFP cells, EGFP fluorescence, 16 h. Q05BA5. decrease of EGFP signal, % at 10 µM;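 active = EGFP signal decrease of at least 30% at 10 µM or well 3 SD below plate mean, unless failing retest; inactive = the rest, including hits failing retest or dose response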
MPTP block – permeability transition pore inhibition | isolated mouse mitochondria, Ca2+ swelling absorbance, 30 min | inhibition, % at 10 µM | 360,000 tested, 1.4% active | AID 602449;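 active = inhibition of 50% or more, scaled per plate between neutral and stimulator controls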;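 also: 0% = DMSO wells given calcium and 100% = 1 mM EGTA wells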
NR3A LBD binder – NR3A (human) ligand-binding domain modulation | NR3A LBD differential scanning fluorimetry, Tm shift; 0% = protein alone, 100% = glycine-bound protein | Tm shift relative to glycine control, % at 25 µM | 340,000 tested, 2.5% active | AID 1259313;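 active = melting temperature shift of at least 10% of the positive control shift, at one fixed dose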
Numbers without * were called inactive; . = not tested or not shown.

SMILES	FAS TE block	beta cell repl	pCIP destab	MPTP block	NR3A LBD binder
CN(C)c1ccc(-c2ccnc3c2CC(C)(C(=O)NCC2CC2)O3)cc1 (stereo unspecified)	-1	.	.	0	.
COc1ccc(NC(=O)Cn2c([N+](=O)[O-])cnc2C)c(OC)c1	-12	.	.	0	.
COC(=O)C(CC(C)C)N1CCC(=O)c2ccccc2S1(=O)=O (stereo unspecified)	-4	-3	-14	0	1
N#Cc1c(NC(=O)c2nc3ncccn3n2)sc2c1CCCCC2	-5	-3	-2	1	18*
CC(OC(=O)c1cccc(S(=O)(=O)N2CCN(C)CC2)c1)C(=O)Nc1ccc(C(N)=O)cc1 (stereo unspecified)	-6	3	.	0	-1
Cc1cc(F)cc(-c2cc(C(=O)NCC3CCCCC3)[nH]n2)c1	-1	.	.	26	.
O=c1/c(=C\c2cc([N+](=O)[O-])cc([N+](=O)[O-])c2O)sc2nc3ccccc3n12	16	-6	9	32	31*
CCC1CCCCN1CCNS(=O)(=O)c1ccc2c(c1)oc(=O)n2C (stereo unspecified)	-6	0	-11	0	14*
CCCNC(=O)C1(C)CCCN(CCC(=O)c2ccccc2)C1 (stereo unspecified)	-5	.	.	0	.
Cc1c(C(=O)OCC(=O)Nc2ccccc2OC(F)F)cccc1[N+](=O)[O-]	15	5	2	2	-3
COc1cc2c(cc1Cl)/C(=C\CCN(C)C)c1ccccc1S2	0	0	-3	0	18*
C[C@H]1COc2cc(N3CCC[C@H]3CO)ccc2S(=O)(=O)N1	-14	.	.	-1	.
NS(=O)(=O)c1ccc(C(=O)Nc2ccc(-c3nc4cccnc4s3)cc2)cc1	-2	-1	3	2	30*
COc1ccc(OCC(=O)N2CCN(c3nnc(-c4ccccc4)c4ccccc34)CC2)cc1	5	-1	-10	9	-7
Cn1c(N)c(C(=O)COC(=O)c2cc(C3CC3)nc3ccccc23)c(=O)n(Cc2ccccc2)c1=O	21	-8	-8	0	18*
COC(=O)C1=C(NC(=O)COc2ccc(Cl)cc2Cl)CCS1	-5	-2	2	0	15*
COc1ccc(OC(C)C(=O)Nc2ccc([N+](=O)[O-])cc2)cc1 (stereo unspecified)	29	-1	5	6	-3
O=S(=O)(c1ccc(Oc2ccc(Cl)cc2)nc1)N1CCOCC1	1	-5	.	0	.
N#C/C(=C\c1cccc2ccccc12)c1nn(-c2ccccc2)c(N)c1C#N	.	2	.	.	6
O=C(CCCN1C(=O)/C(=C/c2cccs2)SC1=S)Nc1ccccc1O	-2	-3	-13	4	10*
COc1ccc(S(=O)(=O)N(C)C[C@H]2Oc3ccc(NC(=O)Nc4ccc(C(F)(F)F)cc4)cc3C(=O)N([C@H](C)CO)C[C@@H]2C)cc1	35	-6	.	1	22*
CC(C)(C(=O)N1CCC1(C)C(=O)Nc1ccccc1Br)c1ccccc1 (stereo unspecified)	8	.	.	0	.
C/C=C/c1cccc(-c2nc(C(=O)N3CCCCC3)cc3c2[C@H](CCO)N(C(=O)NC(C)C)C3)c1	-8	.	.	1	.
CC(C)=NNc1cnnc2ccc([N+](=O)[O-])cc12	3	.	.	2	.
Cc1nc2cc(NC(=O)c3ccc([N+](=O)[O-])s3)ccc2s1	2	-3	-10	-1	24*
SMILES	FAS TE block	beta cell repl	pCIP destab	MPTP block	NR3A LBD binder
O=C(Nc1ccc(Nc2ccccc2)cc1)c1cccc(F)c1	23	-2	-6	4	29*
CC(CCc1ccccc1)NC(=O)COc1ccc(S(=O)(=O)N2CCOCC2)cc1[N+](=O)[O-] (stereo unspecified)	-3	0	-8	12	13*
COc1ccc(OC)c(S(=O)(=O)N/N=C\c2c[nH]c3ccccc23)c1	0	-2	-17	2	32*
COC(=O)c1c(C(=O)OC)c2c(-c3ccccc3)cc3cccc1n32	27	.	.	1	.
COc1ccc(Cl)cc1NC(=O)c1cc(-c2ccc(C)cc2O)n[nH]1	-6	-1	-10	5	12*
CN(C)c1ccc(/C=N/NC(=O)CCc2c[nH]c3ccccc23)cc1	-8	-2	3	3	16*
O=C(Nc1ccc2[nH]c(=S)sc2c1)c1ccccc1	1	-3	5	-3	21*
COc1ccc(/C=N/NC(=O)c2ccc(O)cc2)cc1CN1CCCc2ccccc21	2	-6	4	3	27*
COC(=O)Cc1ccc(OC2(C)CCN(Cc3ccccc3)C2)cc1 (stereo unspecified)	-9	.	.	0	.
O=C(Nc1cc(C(F)(F)F)cc(C(F)(F)F)c1)O[C@@H]1c2ccccc2[C@@H]2Cc3csc[n+]3[C@H]12	-128	.	.	7	.
Cc1ccc(Cn2nnc3c(=O)[nH]c(C4CCN(S(=O)(=O)c5ccccc5F)CC4)nc32)cc1	-4	-2	1	0	-6
COc1cccc(C(=O)Nc2ccc3ccccc3c2)c1	12	-3	-6	2	30*
CCOC(=O)c1sc(=S)n(Cc2ccccc2)c1C	31	1	-4	-3	14*
C[C@@H]1CN([C@H](C)CO)C(=O)c2cc(NC(=O)Nc3ccc(C(F)(F)F)cc3)ccc2O[C@H]1CN(C)S(=O)(=O)c1ccccc1	22	-6	.	1	22*
O=C(NCc1ccco1)c1nn2c(C(F)(F)F)cc(-c3cccs3)nc2c1Cl	-4	-4	0	1	0
O=C(N/N=C/c1ccc([N+](=O)[O-])cc1)c1cc2ccccc2o1	1	0	2	-2	5
O=C(NN1C(=O)/C(=C/c2ccc(O)c([N+](=O)[O-])c2)SC1=S)c1ccccc1Cl	4	0	-14	1	-3
COc1ccc(OC)c(C(=O)c2ccc(C(=O)c3cc(OC)ccc3OC)cc2)c1	30	0	-8	1	20*
CC(C)=CCc1c(O)ccc(C(=O)Cc2ccccc2)c1O	-8	-4	-26	7	18*
COc1ccc(C(=O)NC(NC(=S)Nc2ccc(S(N)(=O)=O)cc2)C(Cl)(Cl)Cl)cc1 (stereo unspecified)	12	-3	-4	3	13*
Cc1cccc(OCc2nnc(N)s2)c1C	-6	-1	-2	0	12*
O=C(CNC(c1ccccc1)c1ccccc1)Nc1ccccc1-c1ccccc1	33	0	-12	2	17*
Cc1c(Cl)cccc1N(Cc1ccc(C(=O)O)cc1)S(=O)(=O)c1ccccc1	-2	1	6	-1	13*
OC[C@@H]1CN(CCN2CCOCC2)C[C@H](n2cnc3c(NC4CCC4)ncnc32)O1	-3	.	.	-1	.
C[C@H]1CN([C@@H](C)CO)C(=O)c2cccc(NC(=O)Nc3ccc(C(F)(F)F)cc3)c2O[C@H]1CN(C)C	-5	-4	.	0	-5
COc1ccc(OC)c(NS(=O)(=O)c2ccc(NC(=O)c3ccc(NS(C)(=O)=O)cc3)cc2)c1	-2	0	-6	-1	21*
